# Data published in PubChem BioAssay AID720551 (National Center for Advancing Translational Sciences (NCATS), 2013).
# Among all 340,000 compounds or so, about 1,300 (0.38%) were called active. This excerpt belongs to a sample that is enriched for actives. Values without a mark were called inactive.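 The calls were made as follows: active = maximum activity change below -70%; inconclusive = maximum activity change between -70% and -50%; inactive = maximum activity change above -50%.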
# Target: Voltage-gated inwardly rectifying potassium channel KCNH2 (Homo sapiens) (UniProt Q12809)
# Test: qHTS for Inhibitors of KCHN2 3.1: Wildtype qHTS
# Conditions: U2OS, BacMam KCNH2, thallium flux FluxOr; at 1.84 µM; stronger effect = lower value
# Summary of the method: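 U2OS cells were transduced with wild-type KCNH2 virus (2.03 x 10^8 / mL) for 4 h at room temperature, then cultured overnight at 37 C. Thallium flux was read with FluxOr dye. Rate constants were normalized to DMSO controls.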
# % is scaled to controls: 0 for no effect and ±100 for the full control effect.
# Chain of Voltage-gated inwardly rectifying potassium channel KCNH2 (Homo sapiens) (Q12809 whole entry, looked up): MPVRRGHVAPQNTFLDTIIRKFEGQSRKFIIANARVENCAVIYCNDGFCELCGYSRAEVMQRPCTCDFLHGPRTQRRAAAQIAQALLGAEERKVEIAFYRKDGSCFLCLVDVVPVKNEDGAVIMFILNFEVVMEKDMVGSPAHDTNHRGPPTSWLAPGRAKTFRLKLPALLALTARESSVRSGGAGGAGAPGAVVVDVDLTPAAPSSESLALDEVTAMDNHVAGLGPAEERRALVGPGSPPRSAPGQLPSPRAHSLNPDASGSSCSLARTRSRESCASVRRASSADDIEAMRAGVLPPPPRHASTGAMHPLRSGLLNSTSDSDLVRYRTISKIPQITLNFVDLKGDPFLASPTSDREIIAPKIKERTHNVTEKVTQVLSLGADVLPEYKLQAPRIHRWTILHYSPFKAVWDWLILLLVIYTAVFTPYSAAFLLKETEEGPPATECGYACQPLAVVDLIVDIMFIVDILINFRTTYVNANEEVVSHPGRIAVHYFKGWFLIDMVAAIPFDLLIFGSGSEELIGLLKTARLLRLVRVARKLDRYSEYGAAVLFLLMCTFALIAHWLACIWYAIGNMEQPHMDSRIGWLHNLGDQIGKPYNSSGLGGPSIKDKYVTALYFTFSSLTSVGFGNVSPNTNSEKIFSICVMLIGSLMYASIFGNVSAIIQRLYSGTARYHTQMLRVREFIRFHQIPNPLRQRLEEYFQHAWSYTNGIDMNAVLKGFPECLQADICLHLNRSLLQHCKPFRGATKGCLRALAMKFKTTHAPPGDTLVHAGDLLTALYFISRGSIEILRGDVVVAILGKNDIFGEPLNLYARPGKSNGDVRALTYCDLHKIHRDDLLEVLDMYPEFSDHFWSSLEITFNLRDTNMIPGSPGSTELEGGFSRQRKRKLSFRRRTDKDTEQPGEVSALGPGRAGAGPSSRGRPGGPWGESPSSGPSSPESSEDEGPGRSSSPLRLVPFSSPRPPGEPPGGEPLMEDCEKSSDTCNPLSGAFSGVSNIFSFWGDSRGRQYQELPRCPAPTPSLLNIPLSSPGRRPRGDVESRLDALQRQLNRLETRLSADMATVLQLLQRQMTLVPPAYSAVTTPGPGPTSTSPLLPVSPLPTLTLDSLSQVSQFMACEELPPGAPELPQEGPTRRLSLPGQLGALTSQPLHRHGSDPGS
row,SMILES,activity change
1,Cc1ccc(C=O)c([B-](F)(F)F)c1,-18.6%
2,Cc1c(C(=O)NNC(=O)c2ccncc2)oc2ccccc12,-13.1%
3,COc1ccc2c(Cl)c(C(=O)NCc3ccco3)sc2c1,-70.1% (active)
4,Cc1ccc(S(=O)(=O)/N=C2\C=C(NS(=O)(=O)c3ccc(C)cc3)C(=O)c3ccccc32)cc1,1.35%
5,C[C@H]1CN([C@@H](C)CO)S(=O)(=O)c2ccc(Br)cc2O[C@H]1CN(C)C(=O)c1cnccn1,2.27%
6,Cc1ccc([C@H]2C[C@H](O)[C@@H](n3cc(COC(=O)c4ccccc4)nn3)CN2C(=O)C2CCCCC2)cc1,-0.947%
7,CCn1c(C)nc2c1C(=O)c1ccccc1C2=O,-229% (active)
8,O=C(COc1ccccc1F)Nc1nc(-c2ccccn2)cs1,-8.89%
9,CC(C)c1cc(C(=O)NC2CCCCCC2)c2ccccc2n1,1.65%
10,CC(=O)Nc1ccc(SCC(=O)NC(=O)c2ccc(Cl)cc2)cc1,1.87%
11,COc1cc(C(=O)N2CCN(C/C=C/c3ccccc3)CC2)cc(OC)c1C,-0.254%
12,CCC(=O)N1CCN(c2ccccc2NC(=O)COc2cccc(C)c2C)CC1,-214% (active)
13,C[C@@H]1Cn2cnc(C(=O)Nc3ccc(CNC(=O)OC(C)(C)C)cc3)c2C(=O)N1,1.51%
14,Cc1ccc(S(=O)(=O)N2C[C@]3(O)C[C@@H]4C(=O)N(c5ccccc5)C(=O)[C@@H]4C[C@]3(OC(=O)NC3CC3)C2)cc1,-7.72%
15,CC1(C)Cc2cccc(OCC(N)=O)c2O1,-15.1%
16,Cc1ccc(NC(=O)c2ccn(C(=O)Nc3ccccc3)n2)c(C)c1,5.47%
17,CC(C)CC(=O)c1c[nH]c(C(=O)NCc2ccccc2)c1,0.798%
18,COc1ccc(-n2c(-c3ccc(Cl)cc3)n[nH]c2=S)c(OC)c1,-22.5%
19,Nc1cc(C(=O)N2CCN(c3ccccc3Cl)CC2)ccc1N1CC2CC(C1)c1cccc(=O)n1C2 (centres undefined),6.37%
20,COc1cc(C)c(CN2CCN(C(=O)CCC(=O)c3ccc(C)s3)CC2)cc1OC,1.74%

row,SMILES,activity change
1,N#Cc1ccc(OCC(=O)Nc2nc(-c3ccccn3)cs2)cc1,19.3%
2,CC1(C)CC(=O)C=C(c2ccccc2CO)C1=O,2.31%
3,CCOCCCN(C)C1CCN(C(=O)c2oc3ccccc3c2NC(=O)COc2cccc(C)c2)CC1,-82.2% (active)
4,COc1ccc(-n2nnnc2CNC(=O)c2ccc3ccccc3c2)cc1,-0.166%
5,Cc1ccccc1SCC(=O)OCC(=O)N1CC(=O)Nc2ccccc21,7.23%
6,CN(C(=O)c1cccc(NC(=O)Cc2cccc([N+](=O)[O-])c2)c1)C1CCCCC1,-17.3%
7,CCOC(=O)C1CCN(C(=O)c2ccc3c(=O)n4nc(Nc5ccccc5CC)sc4nc3c2)CC1,-22.8%
8,Cc1ccc(NC(=O)c2ccco2)cc1,-2.95%
9,N#Cc1ccc(CN2CCN(CC(=O)Nc3ccccc3C(=O)NC3CC3)CC2)cc1,-89.2% (active)
10,O=C(CN1CCN(C(=O)c2ccco2)CC1)Nc1ccc2c(c1)OCO2,-4.79%
11,O=C(COC(=O)CCc1c[nH]c2ccccc12)Nc1cccc(Cl)c1,-8.07%
12,C[C@H](CO)N1C[C@H](C)[C@@H](CN(C)S(=O)(=O)c2ccc(F)cc2)OCc2cnnn2CCCC1=O,-1.39%
13,O=C(COc1ccc(Br)cc1)OCC(=O)c1ccc[nH]1,-10.8%
14,CCC(CC)C(=O)Nc1ccc(S(=O)(=O)Nc2nccs2)cc1,0.976%
15,CCOC(=O)c1ccc2c(c1)nc(C)n2CC,12.4%
16,Cc1cc(OCC(=O)Nc2nccs2)c2c(C)c(C)c(=O)oc2c1,-4.04%
17,CN(C)/C=C(/C(=O)c1ccccc1Cl)S(C)(=O)=O,-134% (active)
18,C=CCNC(=S)N1CCc2[nH]c3ccccc3c2C1,1.48%
19,Cc1nc2ccccc2n1CC(O)c1ccccc1 (centres undefined),-1.47%
20,CCC(c1nnnn1C1CCCC1)N(Cc1cccs1)Cc1cc2cccc(C)c2[nH]c1=O (centres undefined),-3.98%

row,SMILES,activity change
1,Cc1cn([C@H]2C[C@H](O)[C@@H](CNC(=O)[C@H](N)Cc3cccnc3)O2)c(=O)[nH]c1=O,-1.56%
2,O=C(c1ccccc1)c1cc(-c2ccccn2)c(N2CCOCC2)s1,-186% (active)
3,Cc1cc2ccccn2c1C(=O)c1cccc(F)c1,-0.532%
4,COc1cc2[nH]c(=O)n(Cc3ccc(C(=O)NC4CCN(Cc5ccccc5)CC4)cc3)c(=O)c2cc1OC,-9.69%
5,Cc1nn(-c2ncccn2)c2c1C(=O)CC(C)(C)C2Br (centres undefined),-151% (active)
6,CCOC(=O)C1CCCN(Cc2nc(N)nc(Nc3ccc(C)cc3)n2)C1 (centres undefined),27.8%
7,O=C(Nc1ccnn1C1CCN(C/C=C/c2ccc(F)cc2)CC1)C1CCCC1,-105% (active)
8,Clc1ccc(COn2c(-c3ccc(Cl)cc3Cl)nc3ncccc32)cc1,1.98%
9,Cc1csc(=O)n1CCC(=O)OCC(=O)Nc1ccc(N2CCOCC2)cc1,-7.46%
10,CC(OC(=O)c1cccnc1Cl)C(=O)NC1CCCCC1 (centres undefined),10.4%
11,O=C(Oc1ccccc1)c1ccc2nccnc2c1,-169% (active)
12,c1ccc(CCc2ccccn2)cc1,15.2%
13,CC(NC(=O)c1ccco1)C(=O)Nc1nc(-c2ccccn2)cs1 (centres undefined),-212% (active)
14,CCc1ccc(NC(=O)CN2CCC(C(=O)c3ccc(OC)cc3)CC2)cc1,1.48%
15,Cc1cc(C)c2cc(C#N)c(N3CCNCC3)nc2c1,31.7%
16,CC1=C(N2CCN(c3ncccn3)CC2)CCC1=O,2.31%
17,Cc1cc(=O)c2ccc(NC(=O)c3ccccc3)cc2[nH]1,13.6%
18,CCOc1ccc(C2c3[nH]c4ccccc4c3CCN2Cc2cn(CC)nc2C)cc1 (centres undefined),23.4%
19,C=CCNC(=O)c1sc(SC)cc1-c1ccc(Cl)cc1,-187% (active)
